These results are taken from PubChem BioAssay.

Records with an inconclusive call do not appear. Activity calls are given as the source filed them.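 How the source made its calls, unless noted: active means percent response above a set limit, the screen-wide mean plus 3 SD (cut at about 130% in these data); inactive means the rest.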

A short description of the first test: modulators of MEP2-GFP levels in yeast, primary screen, S. cerevisiae, multiplex flow cytometry (AID 1867;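 active means GFP response, as percent of the DMSO control, above the screen-wide mean plus 3 SD, about 139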;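 further: median GFP channel fluorescence of barcode-gated MEP2-GFP cells measured by flow cytometry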). Particulars: S. cerevisiae MEP2-GFP strain, 3 h, at 10 µM, stronger effect = higher value, 100% means same as DMSO wells. Background: A flow cytometer gives signals particle by particle.
On to `CCN(CC)C(=O)N1CCN(C)CC1`, for which the GFP response vs DMSO was 106% (inactive).

Regarding `CC1(C)[C@@H](O)CC[C@]2(C)[C@H]3C(=O)C=C4[C@@H]5C[C@@](C)(C(=O)O)CC[C@]5(C)CC[C@@]4(C)[C@]3(C)CC[C@@H]12`, the GFP response vs DMSO was 100% (inactive).

Regarding `O=C(Nc1ccc(Cl)cn1)Nc1ccccc1Cl`, the GFP response vs DMSO was 105% (inactive).

Consider `COc1c(C=O)c(CCN(C)C(=O)c2ccc(F)cc2)cc2c1OCO2`, for which the GFP response vs DMSO was 104% (inactive).

As for `COc1ccc(C2C3=C(CC(C)(C)CC3=O)N(C)C3=C2C(=O)CC(C)(C)C3)cc1`, the GFP response vs DMSO is 99.6% (inactive).

On to `CC(C)(Sc1cc(C(C)(C)C)c(O)c(C(C)(C)C)c1)Sc1cc(C(C)(C)C)c(O)c(C(C)(C)C)c1`, for which the GFP response vs DMSO is 105% (inactive).

Turning to `CC(=O)NC(NC(=S)N1CCCCCC1)C(Cl)(Cl)Cl` (stereo not given), the GFP response vs DMSO was 104% (inactive).

With `Cc1ccc2c(CC(=O)O)coc2c1`, the GFP response vs DMSO is 94.1% (inactive).

For `COc1cccc(N2C(=O)CC(c3c[nH]c4ccccc34)C2=O)c1` (stereo not given), the GFP response vs DMSO was 103% (inactive).

With `CC1(CC(=O)Nc2ccccc2)NC(=S)N(c2ccccc2)N1` (stereo not given), the GFP response vs DMSO is 111% (inactive).

For `O=c1nc2n(c3c1oc1ccccc13)Cc1ccccc1-2`, the GFP response vs DMSO is 105% (inactive).

As to `COC(=O)c1ccc(NC(=O)C23CCC(C)(C(=O)O2)C3(C)C)cc1` (stereo not given), the GFP response vs DMSO was 104% (inactive).

Regarding `c1cnc(N2CCN(Cc3ccc4c(c3)OCO4)CC2)nc1`, the GFP response vs DMSO was 101% (inactive).

As for `CCOC(=O)C1=C(N)Oc2c(c(=O)[nH]c3ccccc23)C1c1ccccc1` (stereo not given), the GFP response vs DMSO is 106% (inactive).

In the case of `CCOc1ccc2[nH]c3c(=O)n(CCc4ccc(OC)cc4)cnc3c2c1`, the GFP response vs DMSO is 112% (inactive).

Take `CC(=O)OC(C)C[N+](C)(C)C` (stereo not given): the GFP response vs DMSO is 102% (inactive).

Turning to `CNc1c2c(nn1C)CCCC2`, the GFP response vs DMSO was 97.7% (inactive).

Take `O=C(CN1C(=O)/C(=C/c2cccc(Br)c2)SC1=S)Nc1cccnc1`: the GFP response vs DMSO is 105% (inactive).

With `N/C(Cc1ccc(Cl)cc1Cl)=N\OC(=O)c1ccc(Br)o1`, the GFP response vs DMSO was 128% (inactive).

With `O=C(c1ccco1)N1CCCN(Cc2nc(-c3ccc4c(c3)OCO4)no2)CC1`, the GFP response vs DMSO was 103% (inactive).

Turning to `Cc1ccc2c(c1)C(O)(C1COC(C)(C)CC1=O)C(=O)N2C` (stereo not given), the GFP response vs DMSO was 105% (inactive).

Turning to `CC(C)(C)C(=O)N1CCCC1C(=O)O` (stereo not given), the GFP response vs DMSO is 96.6% (inactive).

On to `COc1ccc(C2NC(=O)c3ccccc3O2)c(OC)c1OC` (stereo not given), for which the GFP response vs DMSO is 104% (inactive).

As to `CC(C(=O)O)c1cccc(C(=O)c2ccccc2)c1` (stereo not given), the GFP response vs DMSO is 107% (inactive).

In the case of `C[N+]1(C2CCC3CCCC2C3O)CCCCC1` (stereo not given), the GFP response vs DMSO is 100% (inactive).

With `CCc1cc(=O)oc2cc3occ(-c4ccc(OC)c(F)c4)c3cc12`, the GFP response vs DMSO is 116% (inactive).

`COC(=O)[C@H]1[C@H]2C[C@@H]3c4[nH]c5cc(OC)ccc5c4CCN3C[C@H]2C[C@@H](OC(=O)c2ccc(N)cc2)[C@@H]1OC`: the GFP response vs DMSO is 98.3% (inactive).

Take `O=C(CN1CCN(Cc2ccccc2)CC1)N1CCCc2c1c(=O)oc1ccc(O)cc21`: the GFP response vs DMSO was 127% (inactive).

Turning to `CCOc1ccc2ccccc2c1C(=O)N[C@@H]1C(=O)N2[C@@H]1SC(C)(C)[C@@H]2C(=O)O`, the GFP response vs DMSO is 112% (inactive).

On to `COc1ccccc1N1CCN(CC(O)COc2cccc3ccccc23)CC1` (stereo not given), for which the GFP response vs DMSO is 105% (inactive).

As to `C[C@]12CC[C@@H]3c4ccc(O)cc4[C@@H](O)C[C@H]3[C@@H]1CC[C@@H]2O`, the GFP response vs DMSO was 101% (inactive).

For the compound `O[C@H]1COC2C1OC[C@@H]2O` (stereo not given in full), the GFP response vs DMSO was 107% (inactive).

With `O=C(NCCO)c1ccc(Cl)c(Cl)c1`, the GFP response vs DMSO was 104% (inactive).

Take `O=C(Nc1ccc(C(=O)NC2CCCCC2)cc1)c1cccnc1`: the GFP response vs DMSO is 101% (inactive).

For `CC(=O)Oc1ccc(C(c2ccc(OC(C)=O)cc2)c2ccccn2)cc1`, the GFP response vs DMSO was 104% (inactive).

In the case of `CC(CCc1ccccc1)NC(=O)/C=C/c1ccccc1` (stereo not given), the GFP response vs DMSO is 132% (inactive).

With `Cc1ccc2nc(NC3=NC(CC(=O)O)C(=O)N3)nc(C)c2c1` (stereo not given), the GFP response vs DMSO is 100% (inactive).

As to `O=C(NC(Nc1ccccn1)C(Cl)(Cl)Cl)c1ccccc1` (stereo not given), the GFP response vs DMSO is 102% (inactive).

Regarding `NC(N)=N/N=C/c1cccc(Cl)c1Cl`, the GFP response vs DMSO was 96.3% (inactive).

As to `COc1ccccc1C(=O)Oc1ccc2c(c1)O/C(=C\c1ccncc1)C2=O`, the GFP response vs DMSO was 105% (inactive).

A further test can be described thus: modulators of CIT2-GFP expression in yeast, primary screen, S. cerevisiae, GFP fusion, multiplex flow cytometry (AID 1870).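 Further: barcoded CIT2-GFP strain pooled with four other GFP strains with rapamycin as positive control; median GFP fluorescence per well over plate mean of DMSO wells so 100% = DMSO.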 The note with it: 3 h, at 10 µM, stronger effect = higher value.
On to `CCN(CC)C(=O)N1CCN(C)CC1`, for which the percent response of DMSO control is 101% (inactive).

With `CC1(C)[C@@H](O)CC[C@]2(C)[C@H]3C(=O)C=C4[C@@H]5C[C@@](C)(C(=O)O)CC[C@]5(C)CC[C@@]4(C)[C@]3(C)CC[C@@H]12`, the percent response of DMSO control is 89.6% (inactive).

In the case of `O=C(Nc1ccc(Cl)cn1)Nc1ccccc1Cl`, the percent response of DMSO control was 107% (inactive).

Take `COc1c(C=O)c(CCN(C)C(=O)c2ccc(F)cc2)cc2c1OCO2`: the percent response of DMSO control was 100% (inactive).

Consider `COc1ccc(C2C3=C(CC(C)(C)CC3=O)N(C)C3=C2C(=O)CC(C)(C)C3)cc1`, for which the percent response of DMSO control is 88% (inactive).

`CC(C)(Sc1cc(C(C)(C)C)c(O)c(C(C)(C)C)c1)Sc1cc(C(C)(C)C)c(O)c(C(C)(C)C)c1`: the percent response of DMSO control was 107% (inactive).

`CC(=O)NC(NC(=S)N1CCCCCC1)C(Cl)(Cl)Cl` (stereo not given): the percent response of DMSO control was 98.9% (inactive).

As for `Cc1ccc2c(CC(=O)O)coc2c1`, the percent response of DMSO control was 109% (inactive).

`COc1cccc(N2C(=O)CC(c3c[nH]c4ccccc34)C2=O)c1` (stereo not given): the percent response of DMSO control is 110% (inactive).

Take `CC1(CC(=O)Nc2ccccc2)NC(=S)N(c2ccccc2)N1` (stereo not given): the percent response of DMSO control was 90.1% (inactive).

Consider `O=c1nc2n(c3c1oc1ccccc13)Cc1ccccc1-2`, for which the percent response of DMSO control is 104% (inactive).

For the compound `COC(=O)c1ccc(NC(=O)C23CCC(C)(C(=O)O2)C3(C)C)cc1` (stereo not given), the percent response of DMSO control was 102% (inactive).

For the compound `c1cnc(N2CCN(Cc3ccc4c(c3)OCO4)CC2)nc1`, the percent response of DMSO control is 102% (inactive).

In the case of `CCOC(=O)C1=C(N)Oc2c(c(=O)[nH]c3ccccc23)C1c1ccccc1` (stereo not given), the percent response of DMSO control was 91% (inactive).

As to `CCOc1ccc2[nH]c3c(=O)n(CCc4ccc(OC)cc4)cnc3c2c1`, the percent response of DMSO control is 90.1% (inactive).

On to `CC(=O)OC(C)C[N+](C)(C)C` (stereo not given), for which the percent response of DMSO control was 96.4% (inactive).

With `CNc1c2c(nn1C)CCCC2`, the percent response of DMSO control was 106% (inactive).

For the compound `O=C(CN1C(=O)/C(=C/c2cccc(Br)c2)SC1=S)Nc1cccnc1`, the percent response of DMSO control was 101% (inactive).

Take `N/C(Cc1ccc(Cl)cc1Cl)=N\OC(=O)c1ccc(Br)o1`: the percent response of DMSO control is 106% (inactive).

With `O=C(c1ccco1)N1CCCN(Cc2nc(-c3ccc4c(c3)OCO4)no2)CC1`, the percent response of DMSO control is 106% (inactive).

Regarding `Cc1ccc2c(c1)C(O)(C1COC(C)(C)CC1=O)C(=O)N2C` (stereo not given), the percent response of DMSO control is 104% (inactive).

Consider `CC(C)(C)C(=O)N1CCCC1C(=O)O` (stereo not given), for which the percent response of DMSO control is 99% (inactive).

Consider `COc1ccc(C2NC(=O)c3ccccc3O2)c(OC)c1OC` (stereo not given), for which the percent response of DMSO control was 111% (inactive).

`CC(C(=O)O)c1cccc(C(=O)c2ccccc2)c1` (stereo not given): the percent response of DMSO control was 97.6% (inactive).

On to `C[N+]1(C2CCC3CCCC2C3O)CCCCC1` (stereo not given), for which the percent response of DMSO control was 115% (inactive).

As to `CCc1cc(=O)oc2cc3occ(-c4ccc(OC)c(F)c4)c3cc12`, the percent response of DMSO control was 111% (inactive).

As for `COC(=O)[C@H]1[C@H]2C[C@@H]3c4[nH]c5cc(OC)ccc5c4CCN3C[C@H]2C[C@@H](OC(=O)c2ccc(N)cc2)[C@@H]1OC`, the percent response of DMSO control was 111% (inactive).

`O=C(CN1CCN(Cc2ccccc2)CC1)N1CCCc2c1c(=O)oc1ccc(O)cc21`: the percent response of DMSO control was 108% (inactive).

Consider `CCOc1ccc2ccccc2c1C(=O)N[C@@H]1C(=O)N2[C@@H]1SC(C)(C)[C@@H]2C(=O)O`, for which the percent response of DMSO control was 93.1% (inactive).

Regarding `COc1ccccc1N1CCN(CC(O)COc2cccc3ccccc23)CC1` (stereo not given), the percent response of DMSO control was 98.3% (inactive).

Consider `C[C@]12CC[C@@H]3c4ccc(O)cc4[C@@H](O)C[C@H]3[C@@H]1CC[C@@H]2O`, for which the percent response of DMSO control was 108% (inactive).

As to `O[C@H]1COC2C1OC[C@@H]2O` (stereo not given in full), the percent response of DMSO control was 102% (inactive).

As for `O=C(NCCO)c1ccc(Cl)c(Cl)c1`, the percent response of DMSO control was 102% (inactive).

Take `O=C(Nc1ccc(C(=O)NC2CCCCC2)cc1)c1cccnc1`: the percent response of DMSO control is 107% (inactive).

As to `CC(=O)Oc1ccc(C(c2ccc(OC(C)=O)cc2)c2ccccn2)cc1`, the percent response of DMSO control is 99.6% (inactive).

With `CC(CCc1ccccc1)NC(=O)/C=C/c1ccccc1` (stereo not given), the percent response of DMSO control is 107% (inactive).

As for `Cc1ccc2nc(NC3=NC(CC(=O)O)C(=O)N3)nc(C)c2c1` (stereo not given), the percent response of DMSO control was 106% (inactive).

As to `O=C(NC(Nc1ccccn1)C(Cl)(Cl)Cl)c1ccccc1` (stereo not given), the percent response of DMSO control was 103% (inactive).

Regarding `NC(N)=N/N=C/c1cccc(Cl)c1Cl`, the percent response of DMSO control is 98.6% (inactive).

On to `COc1ccccc1C(=O)Oc1ccc2c(c1)O/C(=C\c1ccncc1)C2=O`, for which the percent response of DMSO control is 97.7% (inactive).
